Experimental data: article PMC4336329 (PLoS ONE, 2015)
Out of some 310,000 compounds screened, about 14,000 (4.5%) showed an effect of 50% or more. Effects have a minus sign here. Only a selection was taken, and strong results are over-represented in it overall.

target: human ether-à-go-go-related gene (hERG) potassium channel (human, UniProt Q12809); assay: primary screen, population patch clamp on CHO cells stably expressing hERG; higher = less effect of the substance
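Note: peak tail current of the secondary pulse compared with the same well before compound.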

Sequence of human ether-à-go-go-related gene (hERG) potassium channel (Q12809 whole entry, looked up): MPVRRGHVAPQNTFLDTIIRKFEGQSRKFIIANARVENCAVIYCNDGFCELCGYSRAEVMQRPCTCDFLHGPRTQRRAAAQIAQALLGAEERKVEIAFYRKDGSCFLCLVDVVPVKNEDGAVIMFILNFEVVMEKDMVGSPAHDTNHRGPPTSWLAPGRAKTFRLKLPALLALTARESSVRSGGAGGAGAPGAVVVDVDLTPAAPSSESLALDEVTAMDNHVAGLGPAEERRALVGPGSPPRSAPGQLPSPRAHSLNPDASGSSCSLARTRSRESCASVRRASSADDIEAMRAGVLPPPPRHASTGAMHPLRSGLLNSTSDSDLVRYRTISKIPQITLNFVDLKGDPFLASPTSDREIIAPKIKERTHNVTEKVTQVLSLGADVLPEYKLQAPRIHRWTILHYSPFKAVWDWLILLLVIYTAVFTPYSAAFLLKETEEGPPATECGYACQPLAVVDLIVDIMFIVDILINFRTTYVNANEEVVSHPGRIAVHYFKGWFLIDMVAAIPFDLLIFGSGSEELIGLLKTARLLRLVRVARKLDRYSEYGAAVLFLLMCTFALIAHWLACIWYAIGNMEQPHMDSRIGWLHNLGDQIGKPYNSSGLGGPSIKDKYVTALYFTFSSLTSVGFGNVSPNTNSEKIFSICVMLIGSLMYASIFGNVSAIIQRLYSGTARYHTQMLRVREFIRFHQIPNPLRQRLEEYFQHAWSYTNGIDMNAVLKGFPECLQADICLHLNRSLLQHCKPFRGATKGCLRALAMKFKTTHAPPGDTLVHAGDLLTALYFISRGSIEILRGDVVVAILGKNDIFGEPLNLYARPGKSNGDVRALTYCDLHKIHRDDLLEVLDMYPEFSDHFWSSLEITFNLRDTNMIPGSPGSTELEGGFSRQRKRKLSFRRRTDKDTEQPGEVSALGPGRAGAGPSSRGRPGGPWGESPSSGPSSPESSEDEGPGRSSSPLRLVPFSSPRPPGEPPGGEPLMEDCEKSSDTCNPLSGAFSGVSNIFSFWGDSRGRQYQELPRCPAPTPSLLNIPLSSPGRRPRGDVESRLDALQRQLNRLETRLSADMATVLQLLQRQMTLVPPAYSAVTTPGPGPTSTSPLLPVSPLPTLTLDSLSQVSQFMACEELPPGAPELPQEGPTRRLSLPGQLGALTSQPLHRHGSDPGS

Compound	hERG current change (%, negative = inhibition) at 10uM [%]
O=C(c1cc2nc(-c3ccco3)cc(C(F)(F)F)n2n1)N1CCN(c2ccc(F)cc2)CC1	-34.5
CCCCOC(=O)Cn1c(=O)oc2ccc(C)cc21	5.97
Cc1ccc(-c2nc3ccc([N+](=O)[O-])cc3[nH]2)cc1	-3.49
COc1ccc2cc(C#N)c(N3CCN(C(=O)c4ccccc4C)CC3)nc2c1	-18.9
O=C(CN(Cc1ccco1)C(=O)Cn1nnc(-c2cccs2)n1)NCc1ccccc1	-51.7
CC(=O)N1N=C(c2ccc(NS(=O)(=O)c3ccccc3)cc2)CC1c1ccco1 (stereo not drawn)	-12.2
CCCCCC(=O)Nc1cc(N(C)C)nc2ccccc12	-74.9
CCC(C)(C)NC(=O)C(c1cccnc1)N(C(=O)c1csnn1)c1ccc(C)cc1 (stereo not drawn)	10.6
COc1ccccc1C(c1nnnn1Cc1ccccc1)N1CCN(c2nc3ccccc3s2)CC1.Cl (stereo not drawn)	23.1
O=[N+]([O-])c1ccc2nc(NCCCO)nc(-c3ccccc3)c2c1	-22.7
Cc1ccc(-c2nnc3n2N=C(c2ccc(Br)cc2)CS3)cc1	-1.26
COc1cccc(-c2csc(N3CCN(Cc4ccccc4)CC3)n2)c1	0.166
Cn1c(SCC(=O)N2CCCC2)nnc1-c1cccs1	4.73
CNC(=O)c1[nH]cnc1C(=O)Nc1ccc(OC)cc1	20.8
CCCCn1c(=O)[nH]c(=O)c2c1nc(-c1ccc(OC(F)F)c(OC)c1)n2C	17.1
CC(C)Cc1cc(CN2CCC(CO)(Cc3ccccc3)CC2)[nH]n1	-71.6
CCOC(=O)COn1c(=O)c(=O)n(OC)c2ccccc21	17.8
COc1ccccc1C1CCN(c2cc(O)ccc2[N+](=O)[O-])CC1	4.65
CN(Cc1ccc(F)cc1)C(=O)c1cccc(S(=O)(=O)N2CCN(c3ccc(F)cc3)CC2)c1	-34.6
c1ccc2c(NCCc3c[nH]c4ccccc34)c3ccccc3nc2c1	-74.7
COc1ccc2cc(C3(C)NC(=O)NC3=O)ccc2c1 (stereo not drawn)	-0.239
O=C1/C(=C/c2ccncc2)N2CCC1CC2	2.32

Compound	hERG current change (%, negative = inhibition) at 10uM [%]
COc1ccc(NC(=O)CSc2c(C)n[nH]c2C)cc1	-7.52
COc1ccc(OC)c(S(=O)(=O)NCC(c2ccc(F)cc2)N2CCN(C)CC2)c1 (stereo not drawn)	-33.8
CN(C)CCN(C(=O)c1ccc2c(c1)CCCC2)c1nc2c(F)cccc2s1.Cl	-14.6
Clc1ccc(N2CCN(Cc3ccco3)CC2)cc1	-14.2
Cc1cc(C)c(NC(=O)CCCN2CCOCC2)c(C)c1	13.1
CC(C)c1ccc(S(=O)(=O)N2CCN(C(C)C(=O)NC3CCCC3)CC2)cc1 (stereo not drawn)	-75.5
CC(CCc1ccccc1)NCC(O)COc1ccccc1 (stereo not drawn)	-73.4
Cc1ccc(N2CCN(CC(O)COc3cccc4ccccc34)CC2)cc1 (stereo not drawn)	-25.1
CCOC(=O)C1(Cc2ccc(OC)cc2)CCN(C(=O)C2=CCCC2)CC1	-33.8
CC(=O)N1CCN(c2ccc(Oc3ccc([N+](=O)[O-])c(C(F)(F)F)c3)cc2)CC1	-59.9
O=C(C[n+]1cccc(NC(=O)c2ccccc2)c1)c1ccccc1.[Br-]	-18.1
CCCOc1ccc(N2CC(C(=O)Nc3ccccc3C(=O)NC)CC2=O)cc1 (stereo not drawn)	-71.8
COc1cc(C(=O)NCC(c2ccco2)N2CCCC2)ccc1OCc1ccccc1 (stereo not drawn)	-40.5
COc1ccc(OC)c(S(=O)(=O)N2CCCC(C(=O)N3CCOCC3)C2)c1 (stereo not drawn)	20.5
COc1ccccc1C(=O)NCCC(=O)NCC(c1ccco1)N1CCCC1 (stereo not drawn)	13.7
Cc1cc(-n2c(=O)c(C#N)cc3c(=O)n4cccc(C)c4nc32)no1	-65.1
Cc1cccc(C)c1NC(=O)c1cccc2c1C(=O)N(C1CCCCC1)C2	-7.01
CC1CCCCC1N1CCN(C(=O)c2cccc(F)c2)CC1.O=C(O)C(=O)O (stereo not drawn)	-17.5
O=C(Nc1ccccc1)NC1CCCCNC1=O (stereo not drawn)	21.4
Cc1cc(Cl)c(S(=O)(=O)N2CCN(c3ccccn3)CC2)cc1OCC(=O)NC1CCCCC1	-56.9
OCCN(CC#CC(O)(c1ccccc1)c1ccccc1)CCO	5.56
COc1ccccc1C(=O)NCCSCc1c(F)cccc1Cl	-15.4

Compound	hERG current change (%, negative = inhibition) at 10uM [%]
Oc1cccc(C2c3[nH]c4ccccc4c3CCN2Cc2ccc3c(c2)CCO3)c1 (stereo not drawn)	9.6
O=C(NCCCN1CCOCC1)c1ccc(S(=O)(=O)Nc2cccc(C(F)(F)F)c2)cc1	-12.8
COc1cccc(-c2nnc(SCC(=O)OC(C)C)n2Cc2ccco2)c1	-15.3
CN(Cc1ccccc1)CC(O)COc1ccc(CNCCc2cccnc2)cc1 (stereo not drawn)	-11.5
CCOC(=O)C1=C(C)Nc2ncnn2C1/C=C/c1ccccc1 (stereo not drawn)	-2.68
O=C(NC1CCCc2c1cnn2-c1ccc(F)cc1F)c1ccccn1 (stereo not drawn)	1.82
Cc1cc(C)c2[nH]c(O)c(N=NC3=NC(=O)CS3)c2c1	-19.6
COCCCn1c(C(=O)N2CCOCC2)cc2c(=O)n3cccc(C)c3nc21	-11.4
CCc1ccc2[nH]c(=O)c(CN(CC3CCCO3)C(=S)NCc3ccco3)cc2c1 (stereo not drawn)	-21.6
Cc1ccc(S(=O)(=O)c2nc(-c3ccccc3)oc2NCCN2CCOCC2)cc1	3.12
COc1ccc(N2CCN(C(C)C(=O)N(C)Cc3ccccc3)CC2)cc1 (stereo not drawn)	-17.3
CN(CC(=O)Nc1cccnc1)S(=O)(=O)c1ccc(Br)cc1	-21.3
Clc1ccccc1Cn1nnc(-c2ccccc2)n1	4.02
O=C(NCC1(N2CCCCC2)CCCCC1)c1ccc(NS(=O)(=O)c2ccccc2)cc1	-44.1
Cc1ccc(NC(=S)N2CCN(S(=O)(=O)c3c(F)cccc3F)CC2)cc1C	-17.6
COc1ccc(N2C(=O)C3CCCN3C2c2cccc(C)c2)cc1Cl (stereo not drawn)	-31.3
CCc1ccc(N(C(=O)c2csnn2)C(C(=O)NC(C)(C)CC)c2ccccn2)cc1 (stereo not drawn)	-54.3
Cc1cccc(-n2c(SCC(=O)Nc3nonc3C)nnc2-c2ccoc2C)c1	-78.9
CCN1CCN(c2ccc(S(=O)(=O)N3CCCCC3)cc2NC(=O)c2ccc(OC(F)F)cc2)CC1	-57.2
Cc1cc(N2C(=O)c3ccc(C(=O)Nc4ccccc4O)cc3C2=O)no1	14.1
COc1cc(/C=N/NC(=O)CCN2CCN(Cc3ccccc3)CC2)cc(OC)c1OC	-29.2
COc1cccc(C(=O)Nc2ccc3nc(N4CCOCC4)cc(C)c3c2)c1	-55

Compound	hERG current change (%, negative = inhibition) at 10uM [%]
CCOC(=O)c1sc(NC(=S)NC(=O)C2CCCC2)cc1C	7.72
CCOC(=O)N1CCN(C(=O)c2cccc(F)c2)CC1	-17.9
Cl.Oc1cccc(Nc2nc(NCC3CCCO3)c3ccccc3n2)c1 (stereo not drawn)	-61.4
CN(CC1CCCN(CCc2ccc(Cl)cc2)C1)C(=O)CC(F)(F)F (stereo not drawn)	-60.5
Cc1ccc(N2C(=O)NC(=O)/C(=C\c3cccn3C(C)(C)C)C2=O)cc1	24.5
Cn1ncc(C#N)c1/N=C/N(Cc1ccccc1)Cc1ccccc1	-9.12
CS(=O)(=O)Nc1ccc(C(=O)N2CCCC2)cc1	-7.75
COc1ccccc1CNCC(=O)Nc1ccc(N2CCOCC2)cc1.O=C(O)C(=O)O	1.57
Cc1nc2nc(SCc3ccc([N+](=O)[O-])cc3)[nH]c2cc1Br	1.02
Cl.c1ccc(CN2CCN(c3nc(NCc4ccco4)c4ccccc4n3)CC2)cc1	-68.3
COc1ccccc1N1CCN(CC(=O)NCc2ccc(Cl)cc2)CC1	-0.607
CCN(CC)CCNC(=O)c1cn(C)c2ccc(S(=O)(=O)N(C)C3CCCCC3)cc2c1=O	-42.8
COc1cc(CN2CCN(C(=O)CC(C)C)CC2)cc(OC)c1O.O=C(O)C(=O)O	-0.00662
COc1ccc(CC(=O)NNC(=O)CCC(=O)Nc2cc(C)ccc2C)cc1	10.4
CCCOC(=O)c1ccc(NC(=O)C(=O)NCCN(CC)CC)cc1	-52.1
O=C(NN=C1CCCCCCCCCCC1)c1cccnc1	19.8
CN(CC(=O)NCc1ccc(F)cc1)Cc1ccc(Br)cc1	-35.5
O=C(CN1C(=O)c2ccccc2C1=O)Nc1cccc(S(=O)(=O)Nc2ccccc2Cl)c1	19.9
CCOC(=O)/C=C/c1ccc2c(c1)S(=O)(=O)N(Cc1ccc(OC)cc1)[C@H]2CC(=O)OCC	-18.2
O=C(CN1CCN(C(=O)C2CCC2)CC1)Nc1ccc(F)cc1	-69.9
O=C(NC1CCCCC1)C(c1ccco1)N(C(=O)c1csnn1)c1cccc(Cl)c1 (stereo not drawn)	4.93
